# Measured values taken from the supplement of paper PMC10849652.
# About 8,800 targets were measured; listed, in parts, are those with a hit and a random draw of the rest. About 0.5% of all pairs of compound and target were hits. Unmarked numbers belong to inactive results.
# Assays:
# Assay in all cases: log2 fold change, soluble protein after heating vs DMSO (PISA); higher = thermal stabilisation; K562 lysate, 10 uM; active = over 0.2 and 3.5 SD of the protein, either way, in both replicates (recomputed)
# lapatinib = compound: CS(=O)(=O)CCNCc1ccc(-c2ccc3ncnc(Nc4ccc(OCc5cccc(F)c5)c(Cl)c4)c3c2)o1 [lapatinib]
# How it was run: (§1)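 K562 pellets were dounce-homogenised in PBS pH 7.4 with 1 mM MgCl2, and the crude extract at 1 mg/mL protein was treated with 10 μM compound for 30 min. Aliquots were heated for 3 min across 48°C-58°C, pooled, and brought to 0.5% NP-40 at 4°C; soluble protein was the supernatant after 21,000xg for 90 min. Soluble protein was quantified by TMTpro 16plex LC-MS/MS with channel sums equalised, and reported as log2 fold change in thermal stability against DMSO controls, with values from duplicates.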
# pictilisib = compound: CS(=O)(=O)N1CCN(Cc2cc3nc(-c4cccc5[nH]ncc45)nc(N4CCOCC4)c3s2)CC1 [pictilisib]
# How it was run: as §1
# crizotinib = compound: C[C@@H](Oc1cc(-c2cnn(C3CCNCC3)c2)cnc1N)c1c(Cl)ccc(F)c1Cl [crizotinib]
# How it was run: as §1
# [1] = compound: C[C@H](C1=CC=C(C=C1)C(=O)NC2=C3C=CNC3=NC=C2)N
# How it was run: as §1
# duvelisib = compound: C[C@H](Nc1ncnc2nc[nH]c12)c1cc2cccc(Cl)c2c(=O)n1-c1ccccc1 [duvelisib]
# How it was run: as §1
# gandotinib = compound: Cc1cc(Nc2cc(CN3CCOCC3)c3nc(C)c(Cc4ccc(Cl)cc4F)n3n2)n[nH]1 [gandotinib]
# How it was run: as §1
# tozasertib = compound: Cc1cc(Nc2cc(N3CCN(C)CC3)nc(Sc3ccc(NC(=O)C4CC4)cc3)n2)n[nH]1 [tozasertib]
# How it was run: as §1
# doramapimod = compound: Cc1ccc(-n2nc(C(C)(C)C)cc2NC(=O)Nc2ccc(OCCN3CCOCC3)c3ccccc23)cc1 [doramapimod]
# How it was run: as §1
# bafetinib = compound: Cc1ccc(NC(=O)c2ccc(CN3CC[C@H](N(C)C)C3)c(C(F)(F)F)c2)cc1Nc1nccc(-c2cncnc2)n1 [bafetinib]
# How it was run: as §1
# [2] = compound: Cc1cccc(CC(=O)N2CCc3c2ccc(-c2cn(C)c4ncnc(N)c24)c3F)n1
# How it was run: as §1
# UniProt Q96KP1, sequence (Q96KP1 whole entry, looked up): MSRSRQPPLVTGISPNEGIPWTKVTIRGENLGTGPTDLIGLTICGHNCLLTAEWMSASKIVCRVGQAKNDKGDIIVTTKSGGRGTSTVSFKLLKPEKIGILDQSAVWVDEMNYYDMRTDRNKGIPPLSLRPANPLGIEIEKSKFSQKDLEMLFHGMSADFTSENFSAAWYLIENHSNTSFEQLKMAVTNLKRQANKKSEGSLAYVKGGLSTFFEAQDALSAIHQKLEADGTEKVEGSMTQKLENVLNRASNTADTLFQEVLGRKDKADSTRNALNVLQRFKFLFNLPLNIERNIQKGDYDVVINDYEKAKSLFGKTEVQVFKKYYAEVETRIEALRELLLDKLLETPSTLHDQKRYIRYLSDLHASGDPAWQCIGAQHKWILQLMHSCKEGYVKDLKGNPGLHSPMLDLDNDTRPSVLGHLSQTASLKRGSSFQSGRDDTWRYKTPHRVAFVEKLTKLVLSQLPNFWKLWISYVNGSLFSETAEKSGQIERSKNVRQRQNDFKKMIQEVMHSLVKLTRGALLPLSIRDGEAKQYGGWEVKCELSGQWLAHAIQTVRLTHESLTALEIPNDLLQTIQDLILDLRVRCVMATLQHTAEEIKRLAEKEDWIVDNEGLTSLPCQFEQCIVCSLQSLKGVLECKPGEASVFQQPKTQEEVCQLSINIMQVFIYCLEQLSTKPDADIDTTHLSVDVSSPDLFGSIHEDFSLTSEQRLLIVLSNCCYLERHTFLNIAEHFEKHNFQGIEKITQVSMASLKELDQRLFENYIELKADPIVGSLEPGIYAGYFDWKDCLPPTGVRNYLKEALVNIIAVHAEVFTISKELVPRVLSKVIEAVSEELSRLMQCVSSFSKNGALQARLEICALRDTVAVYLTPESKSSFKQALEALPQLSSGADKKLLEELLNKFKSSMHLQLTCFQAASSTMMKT
# UniProt O95466, sequence (O95466 whole entry, looked up): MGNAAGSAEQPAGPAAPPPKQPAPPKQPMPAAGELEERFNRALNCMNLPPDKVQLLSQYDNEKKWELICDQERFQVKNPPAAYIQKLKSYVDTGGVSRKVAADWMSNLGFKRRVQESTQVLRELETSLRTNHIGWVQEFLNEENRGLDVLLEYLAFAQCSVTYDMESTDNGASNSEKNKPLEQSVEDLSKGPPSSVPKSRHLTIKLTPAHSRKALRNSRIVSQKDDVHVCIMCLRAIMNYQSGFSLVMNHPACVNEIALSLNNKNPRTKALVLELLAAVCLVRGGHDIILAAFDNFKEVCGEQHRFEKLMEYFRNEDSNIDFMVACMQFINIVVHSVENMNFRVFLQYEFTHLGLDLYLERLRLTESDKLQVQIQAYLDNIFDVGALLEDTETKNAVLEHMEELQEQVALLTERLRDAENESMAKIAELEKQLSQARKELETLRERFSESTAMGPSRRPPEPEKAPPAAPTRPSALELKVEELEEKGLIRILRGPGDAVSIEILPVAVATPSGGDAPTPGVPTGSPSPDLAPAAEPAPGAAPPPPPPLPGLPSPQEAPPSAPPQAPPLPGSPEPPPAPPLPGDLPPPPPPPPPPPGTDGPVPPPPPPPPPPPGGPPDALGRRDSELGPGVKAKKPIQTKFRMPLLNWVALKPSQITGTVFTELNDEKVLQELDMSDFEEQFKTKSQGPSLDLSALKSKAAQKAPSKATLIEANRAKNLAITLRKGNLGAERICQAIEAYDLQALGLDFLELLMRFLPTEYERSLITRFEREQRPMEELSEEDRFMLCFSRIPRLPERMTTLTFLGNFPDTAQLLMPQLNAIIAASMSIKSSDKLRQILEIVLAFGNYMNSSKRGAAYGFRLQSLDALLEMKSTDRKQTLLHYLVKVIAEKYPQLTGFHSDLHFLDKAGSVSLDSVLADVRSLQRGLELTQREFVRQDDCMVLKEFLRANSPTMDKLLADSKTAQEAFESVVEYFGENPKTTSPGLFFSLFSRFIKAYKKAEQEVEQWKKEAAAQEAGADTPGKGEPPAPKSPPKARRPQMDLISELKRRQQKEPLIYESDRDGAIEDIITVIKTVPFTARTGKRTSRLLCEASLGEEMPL
# UniProt Q9BPY3, sequence (Q9BPY3 whole entry, looked up): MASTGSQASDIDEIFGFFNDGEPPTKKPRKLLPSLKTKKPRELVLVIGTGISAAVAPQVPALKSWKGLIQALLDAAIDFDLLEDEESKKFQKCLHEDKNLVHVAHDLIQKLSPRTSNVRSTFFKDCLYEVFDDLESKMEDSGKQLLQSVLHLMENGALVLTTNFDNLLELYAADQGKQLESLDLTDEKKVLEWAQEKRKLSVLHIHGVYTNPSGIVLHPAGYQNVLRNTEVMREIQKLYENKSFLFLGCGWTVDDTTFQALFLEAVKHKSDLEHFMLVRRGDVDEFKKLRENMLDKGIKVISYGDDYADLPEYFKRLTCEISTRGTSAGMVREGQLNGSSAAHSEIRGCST
# UniProt Q9UPW0, sequence (Q9UPW0 whole entry, looked up): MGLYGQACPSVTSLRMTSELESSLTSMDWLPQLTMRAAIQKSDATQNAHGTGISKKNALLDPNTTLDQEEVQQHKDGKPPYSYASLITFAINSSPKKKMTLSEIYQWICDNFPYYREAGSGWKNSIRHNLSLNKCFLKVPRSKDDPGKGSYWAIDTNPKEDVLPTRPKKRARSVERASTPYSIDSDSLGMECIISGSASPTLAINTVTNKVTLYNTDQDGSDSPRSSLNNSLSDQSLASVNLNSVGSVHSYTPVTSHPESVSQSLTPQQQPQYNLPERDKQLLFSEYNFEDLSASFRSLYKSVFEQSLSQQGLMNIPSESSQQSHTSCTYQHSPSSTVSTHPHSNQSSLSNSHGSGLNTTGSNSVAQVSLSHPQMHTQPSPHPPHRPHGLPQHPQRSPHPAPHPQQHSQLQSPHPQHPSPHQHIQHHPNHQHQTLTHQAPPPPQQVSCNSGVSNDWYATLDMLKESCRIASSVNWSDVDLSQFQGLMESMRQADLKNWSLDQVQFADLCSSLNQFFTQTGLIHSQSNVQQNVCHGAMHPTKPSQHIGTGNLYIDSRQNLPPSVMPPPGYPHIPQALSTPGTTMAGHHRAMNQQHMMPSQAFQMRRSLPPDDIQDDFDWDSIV
# UniProt P51570, sequence (P51570 whole entry, looked up): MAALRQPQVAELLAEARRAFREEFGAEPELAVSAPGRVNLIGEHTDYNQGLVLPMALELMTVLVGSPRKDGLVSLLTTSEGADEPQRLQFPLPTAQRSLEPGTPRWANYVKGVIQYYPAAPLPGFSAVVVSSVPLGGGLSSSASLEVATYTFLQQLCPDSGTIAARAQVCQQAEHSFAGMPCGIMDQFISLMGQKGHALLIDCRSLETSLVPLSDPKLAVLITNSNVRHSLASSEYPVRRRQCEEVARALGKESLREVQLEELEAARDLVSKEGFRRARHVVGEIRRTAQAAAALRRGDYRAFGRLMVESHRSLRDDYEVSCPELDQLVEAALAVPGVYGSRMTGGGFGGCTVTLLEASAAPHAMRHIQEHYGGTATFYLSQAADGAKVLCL
# UniProt Q9UI10, sequence (Q9UI10 whole entry, looked up): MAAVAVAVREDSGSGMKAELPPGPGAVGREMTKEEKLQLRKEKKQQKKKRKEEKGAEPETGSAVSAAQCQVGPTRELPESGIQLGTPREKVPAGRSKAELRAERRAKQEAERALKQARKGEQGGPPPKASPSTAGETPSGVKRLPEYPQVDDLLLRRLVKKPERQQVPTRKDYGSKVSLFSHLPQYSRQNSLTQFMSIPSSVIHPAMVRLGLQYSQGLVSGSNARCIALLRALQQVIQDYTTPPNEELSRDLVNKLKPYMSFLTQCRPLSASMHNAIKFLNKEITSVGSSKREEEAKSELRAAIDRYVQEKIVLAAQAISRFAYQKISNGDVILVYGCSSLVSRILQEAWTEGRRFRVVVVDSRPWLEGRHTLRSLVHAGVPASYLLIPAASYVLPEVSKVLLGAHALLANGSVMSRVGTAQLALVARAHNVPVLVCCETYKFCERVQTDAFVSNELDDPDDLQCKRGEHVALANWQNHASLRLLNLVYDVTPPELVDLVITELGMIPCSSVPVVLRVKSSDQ
# UniProt Q9Y613, sequence (Q9Y613 whole entry, looked up): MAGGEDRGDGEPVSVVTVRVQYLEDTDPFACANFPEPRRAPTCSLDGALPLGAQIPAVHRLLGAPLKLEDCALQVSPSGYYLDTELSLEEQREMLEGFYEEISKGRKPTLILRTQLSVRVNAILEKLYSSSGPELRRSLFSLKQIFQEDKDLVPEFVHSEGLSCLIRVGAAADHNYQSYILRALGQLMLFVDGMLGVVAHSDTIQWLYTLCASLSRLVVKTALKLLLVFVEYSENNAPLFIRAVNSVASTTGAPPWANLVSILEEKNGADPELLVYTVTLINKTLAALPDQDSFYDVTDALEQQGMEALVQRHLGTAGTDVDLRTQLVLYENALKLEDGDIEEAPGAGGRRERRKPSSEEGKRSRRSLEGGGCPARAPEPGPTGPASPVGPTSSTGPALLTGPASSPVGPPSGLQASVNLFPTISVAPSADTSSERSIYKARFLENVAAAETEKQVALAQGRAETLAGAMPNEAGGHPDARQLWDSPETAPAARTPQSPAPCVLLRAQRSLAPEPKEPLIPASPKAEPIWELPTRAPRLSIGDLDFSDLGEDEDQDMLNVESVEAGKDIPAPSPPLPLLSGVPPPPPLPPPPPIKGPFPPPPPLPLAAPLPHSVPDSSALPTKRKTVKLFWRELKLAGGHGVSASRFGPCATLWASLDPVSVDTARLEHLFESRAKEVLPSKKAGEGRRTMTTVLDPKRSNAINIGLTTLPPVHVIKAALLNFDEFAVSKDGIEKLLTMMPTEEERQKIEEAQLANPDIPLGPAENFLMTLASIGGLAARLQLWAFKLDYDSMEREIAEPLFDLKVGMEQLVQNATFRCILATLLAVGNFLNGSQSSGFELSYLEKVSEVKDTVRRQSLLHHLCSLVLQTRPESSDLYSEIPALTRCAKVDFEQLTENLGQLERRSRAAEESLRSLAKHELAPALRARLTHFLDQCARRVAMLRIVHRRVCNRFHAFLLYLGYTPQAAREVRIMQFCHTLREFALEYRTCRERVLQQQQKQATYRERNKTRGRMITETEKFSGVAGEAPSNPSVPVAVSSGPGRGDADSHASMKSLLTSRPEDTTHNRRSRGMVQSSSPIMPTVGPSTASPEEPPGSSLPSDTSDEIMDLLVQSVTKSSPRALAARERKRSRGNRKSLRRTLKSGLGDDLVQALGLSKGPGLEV
Target,log2 fold change (lapatinib),log2 fold change (pictilisib),log2 fold change (crizotinib),log2 fold change [1],log2 fold change (duvelisib),log2 fold change (gandotinib),log2 fold change (tozasertib),log2 fold change (doramapimod),log2 fold change (bafetinib),log2 fold change [2]
EXOC2 (UniProt Q96KP1),-0.016,-0.011,-0.099,0.017,-0.032,-0.185,0.001,0.042,-0.056,0.059
FASTKD2 (UniProt Q9NYY8),-0.028,-0.001,-0.032,-0.067,0.026,-0.049,-0.013,0.028,-0.028,0.05
FMNL1 isoform 3 (UniProt O95466),0.058,0.005,-0.013,0.044,0,-0.056,-0.051,0.048,-0.055,0.042
FBLL1 (UniProt A6NHQ2),0.014,-0.076,-0.041,-0.277 (active),0.059,0.028,0.047,-0.013,-0.075,0.053
EIF2B4 isoform 2 (UniProt Q9UI10),-0.041,0.007,-0.037,-0.021,-0.013,-0.048,-0.01,-0.012,-0.058,0.044
FNBP1L (UniProt Q5T0N5),0.005,0,-0.039,-0.023,-0.115,0.002,-0.003,0.113,-0.089,-0.026
GIPC3 (UniProt Q8TF64),0.157,-0.055,-0.103,-0.033,0.05,0.124,-0.097,0,-0.035,0.083
EIF2B5 (UniProt Q13144),-0.01,-0.012,-0.009,-0.005,0.001,-0.119,-0.019,0.003,-0.033,0.006
DYRK1A (UniProt Q13627),-0.024,-0.003,0.018,0.055,-0.021,-0.012,0.03,-0.06,-0.028,-0.021
"EPB41, A0A2R8Y6D0",0.008,-0.14,-0.085,-0.037,-0.086,0.031,0.068,-0.051,-0.031,-0.003
ESRRA (UniProt P11474),0.026,-0.049,-0.025,0.444 (active),0.088,-0.115,0.088,-0.028,0.052,-0.149
ERCC4 (UniProt Q92889),-0.023,-0.013,-0.031,-0.544 (active),0.003,0.054,-0.059,0.087,-0.101,0.159
FAM120B (UniProt Q96EK7),0.041,-0.012,-0.021,-0.018,-0.021,-0.051,-0.064,0.021,-0.045,0.045
ESYT2 (UniProt H7BXI1),-0.008,0.01,-0.039,0.089,0.018,-0.073,0.063,0.018,-0.115,0.002
FHOD1 (UniProt Q9Y613),-0.018,-0.011,-0.014,0.017,-0.023,-0.141,0.008,0.045,-0.063,0.035
FAM83D (UniProt Q9H4H8),-0.01,-0.024,-0.026,-0.021,-0.002,-0.018,-0.038,0.009,-0.116,0.031
"FADS1, A0A0A0MR51",0.203,-0.087,-0.003,-0.024,-0.029,0.559 (active),0.041,0.018,0.027,0.083
GALK1 isoform 2 (UniProt P51570),-0.002,-0.02,-0.015,0.092,-0.028,-0.098,0.03,0.039,-0.007,-0.013
FAM118B (UniProt Q9BPY3),0.022,-0.013,-0.093,-0.022,0.045,-0.044,-0.008,0.048,0.008,0.037
FOXJ3 (UniProt Q9UPW0),0.039,-0.049,-0.053,0.101,0.035,-0.042,0.021,0,-0.139,-0.003
EDC4 (UniProt Q6P2E9),-0.025,-0.029,-0.01,-0.044,0.016,-0.027,-0.016,-0.014,-0.043,0.049
"EIF2B5, A0A3B3ITK8",-0.108,–,–,–,–,–,–,–,–,–
GGT7 (UniProt Q9UJ14),-0.024,-0.007,0.01,0.068,0.011,0.033,-0.03,-0.054,-0.09,0.042
ERLIN2 (UniProt O94905),-0.015,-0.091,-0.004,0.304 (active),0.003,-0.077,0.02,0.043,-0.015,-0.114
FBXO9 (UniProt Q9UK97),-0.334,-0.107,-0.023,0.08,-0.012,-0.141,0.041,0.044,0,-0.104
EAPP (UniProt Q56P03),-0.033,0.058,0,0.03,0.03,-0.157,-0.09,-0.058,0.109,0.128
EXOC1 (UniProt Q9NV70),-0.013,0.029,-0.041,0.04,0.016,-0.186,-0.004,0.023,-0.04,0.024
EIF2AK2 (UniProt P19525),-0.003,0.03,0.12,-0.061,-0.036,-0.022,-0.009,0.011,-0.036,0.022
DTWD1 (UniProt Q8N5C7),-0.049,-0.049,0,0.015,0.06,-0.07,-0.075,0.035,0.002,0.092
G6PD isoform 2 (UniProt P11413),0.018,-0.022,-0.03,0.094,-0.023,-0.063,-0.003,-0.015,0.037,-0.035
